Activity increase over dofetilide control, less the hit threshold and activity increase over dofetilide control data for 56 compounds are collected here from PubChem BioAssay AID1835 (Johns Hopkins Ion Channel Center, 2009).

About 750 (31%) of roughly 2,400 compounds were called active.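 The calls were made as follows: active = median signal gain over dofetilide-blocked control wells reaching their mean plus 3 SD, so readout 1 at least 0; inactive = the rest.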 Some of the results follow.

The target in this test is Voltage-gated inwardly rectifying potassium channel KCNH2 (Homo sapiens) (UniProt Q12809). Put plainly: hERG protection against dofetilide inhibition, confirmation, cell-based, thallium flux, duplicate retest, dofetilide IC70 (AID 1835). The conditions noted are these: hERG cell line, FluxOR thallium flux, dofetilide-blocked; at 10 µM; active compounds read high. (In general: The hERG channel carries a current that helps repolarise heart muscle cells.)
Voltage-gated inwardly rectifying potassium channel KCNH2 (Homo sapiens), sequence (Q12809 whole entry, looked up): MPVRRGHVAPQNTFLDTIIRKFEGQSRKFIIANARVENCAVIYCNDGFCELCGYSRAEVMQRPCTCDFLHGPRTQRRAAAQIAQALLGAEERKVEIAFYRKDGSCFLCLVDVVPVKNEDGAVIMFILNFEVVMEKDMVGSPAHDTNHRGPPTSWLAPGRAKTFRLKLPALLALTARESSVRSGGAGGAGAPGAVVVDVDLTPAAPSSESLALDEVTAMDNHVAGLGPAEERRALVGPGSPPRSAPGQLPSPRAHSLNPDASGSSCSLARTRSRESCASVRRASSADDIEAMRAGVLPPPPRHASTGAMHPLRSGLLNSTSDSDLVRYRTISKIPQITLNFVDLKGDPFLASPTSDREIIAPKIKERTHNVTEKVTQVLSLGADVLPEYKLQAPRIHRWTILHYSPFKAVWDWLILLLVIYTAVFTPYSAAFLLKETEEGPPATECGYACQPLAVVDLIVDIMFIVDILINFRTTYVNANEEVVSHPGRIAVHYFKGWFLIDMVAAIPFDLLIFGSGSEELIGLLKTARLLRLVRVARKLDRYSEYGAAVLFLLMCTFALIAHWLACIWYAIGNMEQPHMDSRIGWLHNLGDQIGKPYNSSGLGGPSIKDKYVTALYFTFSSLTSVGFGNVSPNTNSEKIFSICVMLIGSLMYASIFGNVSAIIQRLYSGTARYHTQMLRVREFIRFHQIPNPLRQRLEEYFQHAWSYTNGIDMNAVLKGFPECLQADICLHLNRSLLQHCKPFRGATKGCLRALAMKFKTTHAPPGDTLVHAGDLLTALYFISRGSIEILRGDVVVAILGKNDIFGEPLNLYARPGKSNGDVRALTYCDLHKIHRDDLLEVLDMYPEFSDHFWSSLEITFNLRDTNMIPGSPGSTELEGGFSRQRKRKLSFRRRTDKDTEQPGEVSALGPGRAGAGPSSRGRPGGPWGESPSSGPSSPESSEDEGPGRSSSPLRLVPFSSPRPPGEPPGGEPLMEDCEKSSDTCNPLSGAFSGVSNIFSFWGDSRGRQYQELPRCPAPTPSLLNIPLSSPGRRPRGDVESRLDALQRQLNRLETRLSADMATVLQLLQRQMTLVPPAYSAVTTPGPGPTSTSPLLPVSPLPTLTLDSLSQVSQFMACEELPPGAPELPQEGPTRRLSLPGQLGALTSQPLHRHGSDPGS
With `O=c1c2cc(Br)ccc2[nH]c(=S)n1-c1ccccc1`, the activity increase over dofetilide control, less the hit threshold is 2% (active). As to `Cc1nc2ccccc2c(=O)n1-c1cc([N+](=O)[O-])cc([N+](=O)[O-])c1`, the activity increase over dofetilide control was -26% (inactive). On the same count and under the same terms, the result for `Cc1ccc(/C=C2\C(=O)NC(=S)N(c3ccc(F)cc3)C2=O)s1` reads 5% (active).

Take `O=C1NC(=O)N(c2ccccc2)C(=O)/C1=C/c1ccc(Sc2ccccc2)o1`: the activity increase over dofetilide control is -6% (inactive). On to `N#CCCn1cc(C(=O)Nc2ccccc2Cl)c(-c2ccc(F)cc2)n1`, for which the activity increase over dofetilide control, less the hit threshold is -14% (inactive). Regarding `CCOC(=O)c1c(NS(=O)(=O)c2ccccc2)n(CCCOC)c2nc3ccccc3nc12`, the activity increase over dofetilide control, less the hit threshold was 65% (active). Same read-out and setting: the result for `COc1ccc(CN2CCCC(C(=O)c3sccc3C)C2)cc1O` (stereo unspecified) reads -21% (inactive); that for `C1CCC2S[C@H]3CCCCC3NC2C1` (stereo partly specified), -17% (inactive). Still for that read-out and setting: the result for `CC/C(=C\C=C\[C@@H]1C=C[C@@H]2CCC[C@H]2[C@@H]1C(=O)c1ccc[nH]1)[C@@H]1O[C@@H]([C@@H](C)C(=O)O)CC[C@@H]1C` reads 128% (active); that for `COc1cccc(OC)c1C(=O)Nc1nc(N)n(-c2ccccc2)n1`, -22% (inactive). For `O=C1NC(=S)N(c2ccc(F)cc2)C(=O)/C1=C/c1ccco1`, the activity increase over dofetilide control was 4% (active).

On to `CC(=NCc1ccco1)c1c(O)n(C)c(=O)n(C)c1=O`, for which the activity increase over dofetilide control was -12% (inactive). Take `O=C1NC(=O)C(=Cc2ccc(-c3cc(Cl)ccc3[N+](=O)[O-])o2)C(=O)N1`: the activity increase over dofetilide control was -20% (inactive).

With `COc1ccc(-c2nc(CSCC(=O)N3CCC4(CC3)OCCO4)c(C)o2)cc1OC`, the activity increase over dofetilide control is -23% (inactive). On the same count and under the same terms, the result for `O=C(O)CCC(=O)NCCC1=c2ccccc2=N/C1=C\c1c(O)n(Cc2ccc(F)cc2)c(=S)[nH]c1=O` reads 11% (active); that for `COc1ccc(OC)c(N2C(=O)/C(=C/c3ccco3)C(=O)NC2=S)c1`, 0% (inactive). Turning to `Oc1ccc(CC2(N3CCCC3)CCCCC2)cc1`, the activity increase over dofetilide control, less the hit threshold is -14% (inactive). The same measure, in the same setting: the result for `O=S(=O)(c1ccccc1)N1CCCCC1c1cccnc1` (stereo unspecified) reads -17% (inactive); that for `Cc1ccc(S(=O)(=O)NC(Cc2cnc[nH]2)C(=O)O)cc1` (stereo unspecified), -7% (inactive). For `Cc1ccccc1N1C(=O)/C(=C/c2ccco2)C(=O)NC1=S`, the activity increase over dofetilide control was 14% (active). Same read-out and setting: the result for `C=CCn1c(O)c(/C=C2/C=c3ccccc3=N2)c(=O)[nH]c1=S` reads 96% (active); that for `CC1N=C(c2ccccc2Cl)c2cc(Br)ccc2NC1=O` (stereo unspecified), -24% (inactive); that for `O=C(Cn1ncc2c3ccccc3n(Cc3ccccc3F)c2c1=O)N1CCC2(CC1)OCCO2`, 2% (active). Still for that read-out and setting: next, `COc1ccccc1N1CCN(Cc2ccc(F)cc2)CC1`: -10% (inactive). In the case of `CN1C(=O)C(Cc2ccc3c(c2)OCO3)C(=O)N(C)C1=O`, the activity increase over dofetilide control is -15% (inactive). On the same count and under the same terms, next, `O=c1[nH]c(O)c(/C=C2/C=CC(c3cc(Cl)ccc3Cl)=N2)c(=O)[nH]1`: 30% (active); `COc1ccc2c3c1OC1C(O)C=CC4C(C2)[N+](C)(C)CCC341` (stereo unspecified): -2% (inactive). In the case of `O=C(COc1ccc(Br)cc1)N1CCN(Cc2ccc3c(c2)OCO3)CC1`, the activity increase over dofetilide control, less the hit threshold was -12% (inactive). Same read-out and setting: next, `Oc1cccc2cccnc12`: -5% (inactive). For the compound `COc1ccc2c(c1)/C(=C/c1cnc[nH]1)C(=O)N2`, the activity increase over dofetilide control, less the hit threshold is -6% (inactive). Consider `O=C1NC(=O)C(=Cc2ccc(-c3ccc(Cl)cc3)o2)C(=O)N1`, for which the activity increase over dofetilide control was -1% (inactive). Same read-out and setting: next, `Cc1ccc(-n2c(O)c(/C=N/Nc3ccccc3)c(=O)[nH]c2=O)cc1C`: -5% (inactive); `C=CCN1C(=O)/C(=C/c2ccc(Br)s2)C(=O)NC1=S`: 8% (active); `CC(=NCc1ccco1)c1c(O)n(-c2ccc(C)cc2)c(=O)[nH]c1=O`: -19% (inactive).

On to `NC(=O)Cn1cc(C(=O)c2ccccc2F)c2ccccc21`, for which the activity increase over dofetilide control is -9% (inactive). Still for that read-out and setting: the result for `CN1C(=O)/C(=C/c2ccc(Cl)s2)C(=O)NC1=S` reads 12% (active); that for `CN1C(=O)/C(=C\c2ccc(Br)s2)C(=O)NC1=S`, 26% (active).

Turning to `CCCCN1C(=O)/C(=C/c2ccc(N3CCCCCC3)cc2)C(=O)NC1=S`, the activity increase over dofetilide control was -4% (inactive). Same read-out and setting: next, `O=c1[nH]c(=S)[nH]c(O)c1N=Nc1ccc(S(=O)(=O)N2CCc3ccccc32)cc1`: 25% (active). Take `CC(C)(C)c1ccc(OC(=O)N2CCCCC2)cc1`: the activity increase over dofetilide control, less the hit threshold is -16% (inactive). The same measure, in the same setting: next, `N#CC1=C(N)Oc2c(c(=O)oc3ccccc23)C1c1cccnc1` (stereo unspecified): 8% (active). On to `O=C1NC(=O)N(Cc2ccccc2Cl)C(=O)/C1=C/N1CCOCC1`, for which the activity increase over dofetilide control is -7% (inactive). As for `CCCc1[nH]nc2c1C1(C(=O)N(Cc3ccccc3)c3ccccc31)C(C(=O)OC)=C(N)O2` (stereo unspecified), the activity increase over dofetilide control, less the hit threshold is -35% (inactive). On the same count and under the same terms, next, `O=c1c2ccccc2[nH]c(=S)n1-c1ccc2c(c1)OCCO2`: -26% (inactive); `O=C1CC(=O)N(c2cccc(C(F)(F)F)c2)C(=O)N1`: -15% (inactive). Turning to `CCn1nc(/C=C/c2ccccc2)nc2c(=O)n(C)c(=O)nc1-2`, the activity increase over dofetilide control, less the hit threshold was -22% (inactive). For `NS(=O)(=O)c1ccc(-c2ccc(C=C3C(=O)NC(=O)NC3=O)o2)cc1`, the activity increase over dofetilide control was -2% (inactive).

Regarding `O=C1NC(=O)N(CCNc2ncc(C(F)(F)F)cc2Cl)C(=O)C1Cc1ccc(Cl)cc1` (stereo unspecified), the activity increase over dofetilide control is -11% (inactive). Turning to `NCCc1ccc(S(N)(=O)=O)cc1`, the activity increase over dofetilide control, less the hit threshold was -18% (inactive). Consider `O=c1[nH]c(=S)[nH]c(O)c1/C=C1/C=c2ccccc2=N1`, for which the activity increase over dofetilide control was 14% (active). Consider `CN1CCCCC1c1ccc(-c2cccnc2)nc1` (stereo unspecified), for which the activity increase over dofetilide control, less the hit threshold is -15% (inactive). Still for that read-out and setting: next, `CN(C)C(=O)O/N=C(\N)COc1ccc(C(C)(C)C)cc1`: -17% (inactive). With `CN1CCN(CC#CCOc2ccc(Cl)cc2)CC1`, the activity increase over dofetilide control, less the hit threshold was -9% (inactive). The same measure, in the same setting: the result for `CCOC(=O)Cn1cc([N+](=O)[O-])nc1[N+](=O)[O-]` reads -18% (inactive). In the case of `CCCCn1c(O)c(C(CC)=Nc2ccc(OCC)cc2)c(=O)[nH]c1=O`, the activity increase over dofetilide control was -23% (inactive). Regarding `O=C(O)c1c[nH]c2ccc(S(=O)(=O)N(CCCl)CCCl)cc12`, the activity increase over dofetilide control, less the hit threshold is -11% (inactive).
